Measured values taken from PubChem BioAssay (NCATS).
Records with an inconclusive call do not appear. Unmarked numbers belong to inactive results. The source made the active and inactive calls. The call rests on the fitted dose curve. Numbered stars: 1 amine (or outer) side, 2 acyl side, 3 side chain; on linkers, the order of the positions; unused ones are H or OH. Bridge positions count the residues as written; N and C are the ends. Square brackets hold non-standard residues; d marks the D form. Peptide text beside a SMILES is read from it. I, II: the chains in the order shown. Actinocin(9to1) = Cc1c2oc3c(C)ccc(C(=O)[*:1])c3nc-2c(C(=O)[*:2])c(N)c1=O; NMeV = CN[C@H](C(=O)O)C(C)C; Sar = CNCC(=O)O
On the % scale 0 is the no-effect control and ±100 the full control effect; potency means the concentration at half of the fitted maximal effect.

Assay: Confirmatory qHTS to identify inhibitors of SARS-CoV-2 cell entry (AID 1645844); further: nearly all actives have a fitted effect of over 45% in size
Conditions: SARS-CoV-2 pseudotyped particle cell entry, luciferase; series mostly up to 57.2 µM; activity, negative = inhibition: at the top concentration
Text: Assay Provider: Wei Zheng, Ph.D.
National Center for Advancing Translational Sciences, National Institute of Health, Rockville, MD.
SARS-CoV-2 spike protein, within the viral envelope, mediates viral attachment and infection of host cells. The SARS-CoV-2 spike protein specifically binds to the host receptor ACE2 (Angiotensin-converting enzyme 2). This interaction promotes endocytosis of the viral particle, additional events lead to viral-host cell membrane fusion and release of the viral contents, allowing viral replication.
While SARS-CoV-2 requires BSL-3 facilities for live virus work, pseudotyped partices (PP) that incorporate SARS-CoV-2 spike proteins without replication elements could facilitate studies on viral entry mechanisms in a BSL-2 setting. This PP cell entry assay could also enable screening of small molecule compound libraries in BSL-2 setting to identify inhibitors of SARS-CoV-2 cell entry.
SEQUENCE No. (e.g., 1, 2, 3, etc.); […] (e.g., Cells, Incubation, Reagent, etc.); VALUE and DESCRIPTION.
1. Cells. Seed 1500 HEK293-ACE2 cells (Expi293F with stable expression of human ACE2) in 2 uL/well media (DMEM, 10% FBS, 1x L-glutamine, 1x Pen/Strep, 1 ug/ml puromycin) in white 1536-well assay plates (Greiner #782073).
2. Incubation. Incubate at 37C with 5% CO2 overnight (~16 h).
3. Compounds. Dispense 23 nL/well compounds in DMSO via pin transfer.
4. Incubation. Incubate for 1 hr at 37C 5% CO2.
5. Reagent. Dispense 2 uL/well of SARS-CoV-2-S pseudotyped particles (PP). [a] PPs are produced with murine leukemia virus pseudotyping). [b] SARS-CoV-2-S is Wuhan-Hu-1 sequence (BEI #NR-52420) with C-terminal 19 amino acid truncation.
6. Centrifugation. […]
7. Incubation. Incubate at for 48 hr at 37C 5% CO2
8. Centrifugation. Remove supernatant with gentle centrifugation using a Blue Washer (BlueCat Bio).
9. Reagent. Dispense 4 uL/well of Bright-Glo Luciferase detection reagent (Promega #E2620).
10. Incubation. Incubate for 5 min at room temperature.
11. Detection. Read luminescence signal (Viewlux plate reader, PerkinElmer). Data was normalized with wells containing SARS-CoV-2-S PP as 100%, and wells containing bald PP (no fusion protein) as 0%.
For `Clc1ccc(COC(Cn2ccnc2)c2ccc(Cl)cc2Cl)cc1` (stereo not given), the Potency was 9.61 µM (active). In the case of `COc1c(C)c2c(c(O)c1C/C=C(\C)CCC(=O)O)C(=O)OC2`, the Potency was 0.607 µM (active). For `Nc1ncn([C@@H]2O[C@H](CO)[C@@H](O)[C@H]2O)c(=O)n1`, the Potency was 17.1 µM (active). With `CC(CN1c2ccccc2Sc2ccccc21)N(C)C` (stereo not given) the Potency was 13.6 µM (active). With `COc1cccc2c1C(=O)c1c(O)c3c(c(O)c1C2=O)C[C@@](O)(C(=O)CO)C[C@@H]3O[C@H]1C[C@H](N)[C@H](O)[C@H](C)O1` the Potency was 0.192 µM (active). For `O=C(O)c1ccc(-n2nc(-c3ccccc3O)nc2-c2ccccc2O)cc1`, the Potency was 30.4 µM (active). In the case of `CC(=O)[C@]1(O)Cc2c(O)c3c(c(O)c2[C@@H](O[C@H]2C[C@H](N)[C@H](O)[C@H](C)O2)C1)C(=O)c1ccccc1C3=O`, the Potency was 0.0764 µM (active). For `CCC1=C[C@@H]2CN(C1)Cc1c([nH]c3ccccc13)[C@@](C(=O)OC)(c1cc3c(cc1OC)N(C)[C@H]1[C@@](O)(C(=O)OC)[C@H](OC(C)=O)[C@]4(CC)C=CCN5CC[C@]31[C@@H]54)C2`, the Potency was 1.48 µM (active). With `Cc1c2oc3c(C)ccc(C(=O)N[C@@H]4C(=O)N[C@H](C(C)C)C(=O)N5CCC[C@H]5C(=O)N(C)CC(=O)N(C)[C@@H](C(C)C)C(=O)O[C@@H]4C)c3nc-2c(C(=O)N[C@@H]2C(=O)N[C@H](C(C)C)C(=O)N3CCC[C@H]3C(=O)N(C)CC(=O)N(C)[C@@H](C(C)C)C(=O)O[C@@H]2C)c(N)c1=O` (I: T[dV]P[Sar][NMeV] / II: T[dV]P[Sar][NMeV]; ester I:1-I:C, II:1-II:C; linker I:N-II:N via Actinocin(9to1)) the Potency was 0.0764 µM (active). With `COc1c(C)c2c(c(O)c1C/C=C(\C)CCC(=O)OCCN1CCOCC1)C(=O)OC2` the Potency was 0.0764 µM (active). In the case of `CC(C)(C)C(=O)OCOP(=O)(COCCn1cnc2c(N)ncnc21)OCOC(=O)C(C)(C)C`, the Potency was 0.0086 µM (active). For `COC(=O)C1=C(C)NC(C)=C(C(=O)OCC(C)C)C1c1ccccc1[N+](=O)[O-]` (stereo not given), the Potency was 6.07 µM (active). With `CC[C@]1(O)C[C@H]2CN(CCc3c([nH]c4ccccc34)[C@@](C(=O)OC)(c3cc4c(cc3OC)N(C=O)[C@H]3[C@@](O)(C(=O)OC)[C@H](OC(C)=O)[C@]5(CC)C=CCN6CC[C@]43[C@@H]65)C2)C1` the Potency was 0.0383 µM (active). In the case of `CC/C(=C(\c1ccccc1)c1ccc(OCCN(C)C)cc1)c1ccccc1`, the Potency was 27.8 µM (active). For `N[C@@H](Cc1ccc(N(CCCl)CCCl)cc1)C(=O)O`, the Potency was 0.681 µM (active). For `COC(=O)Nc1nc2ccc(C(=O)c3cccs3)cc2[nH]1`, the Potency was 0.215 µM (active). With `CCCc1cc(=O)[nH]c(=S)[nH]1` the “activity, negative = inhibition” value was -10.8%. For `O=C1CCc2ccc(OCCCCN3CCN(c4cccc(Cl)c4Cl)CC3)cc2N1`, the Potency was 19.2 µM (active). In the case of `CN(C)CCCN1c2ccccc2Sc2ccc(Cl)cc21`, the Potency was 12.1 µM (active). In the case of `CCc1c2c(nc3ccc(OC(=O)N4CCC(N5CCCCC5)CC4)cc13)-c1cc3c(c(=O)n1C2)COC(=O)[C@]3(O)CC`, the Potency was 0.136 µM (active). With `COc1cc(Nc2c(C#N)cnc3cc(OCCCN4CCN(C)CC4)c(OC)cc23)c(Cl)cc1Cl` the Potency was 19.2 µM (active). In the case of `CCCCNc1ccc(C(=O)OCCOCCOCCOCCOCCOCCOCCOCCOCCOC)cc1`, the Potency was 15.2 µM (active). In the case of `CC(=O)Oc1ccccc1C(=O)Nc1ncc([N+](=O)[O-])s1`, the Potency was 3.83 µM (active). For `COC(c1ccccc1)(c1ccccc1)[C@H](Oc1nc(C)cc(C)n1)C(=O)O`, the “activity, negative = inhibition” value was -11.6%. In the case of `CN1CCC(=C2c3ccccc3C=Cc3ccccc32)CC1`, the Potency was 8.57 µM (active). In the case of `CO[C@@H](C(=O)N1Cc2[nH]nc(NC(=O)c3ccc(N4CCN(C)CC4)cc3)c2C1)c1ccccc1`, the Potency was 0.482 µM (active). For `Nc1ccn([C@@H]2O[C@H](CO)[C@@H](O)C2(F)F)c(=O)n1`, the Potency was 0.341 µM (active). With `CN(C)C(=O)C(CCN1CCC(O)(c2ccc(Cl)cc2)CC1)(c1ccccc1)c1ccccc1` the Potency was 21.5 µM (active). For `Cc1cn([C@H]2C[C@H](N=[N+]=[N-])[C@@H](CO)O2)c(=O)[nH]c1=O`, the Potency was 0.541 µM (active). With `C=C(CC)C(=O)c1ccc(OCC(=O)O)c(Cl)c1Cl` the Potency was 8.57 µM (active). For `O=C1C(=O)c2ccccc2C(O)=C1C1CCC(c2ccc(Cl)cc2)CC1` (stereo not given), the Potency was 12.1 µM (active). For `Cc1ccc(NC(=O)c2ccc(CN3CCN(C)CC3)cc2)cc1Nc1nccc(-c2cccnc2)n1`, the Potency was 21.5 µM (active). In the case of `CC[C@]1(O)C[C@@H]2CN(CCc3c([nH]c4ccccc34)[C@@](C(=O)OC)(c3cc4c(cc3OC)N(C)[C@H]3[C@@](O)(C(=O)OC)[C@H](OC(C)=O)[C@]5(CC)C=CCN6CC[C@]43[C@@H]65)C2)C1`, the Potency was 0.0764 µM (active). For `CNCCC(Oc1ccc(C(F)(F)F)cc1)c1ccccc1` (stereo not given), the Potency was 6.81 µM (active). For `CC(CN(C)C)CN1c2ccccc2CCc2ccccc21` (stereo not given), the Potency was 7.64 µM (active).
